# Screens from PubChem BioAssay.
# D1 ag: Allosteric Agonists of the Human D1 Dopamine Receptor: qHTS; hit rate 1% among 360,000; D(1A) dopamine receptor (Homo sapiens), P21728; AID 504660, 2011; HEK293 T-REx D1 cells, calcium flux, agonist mode; activation, % at 2 µM; also: 0% is about no effect
#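 Agonism was scored from calcium flux recorded over 180 s (1 read/s) after pintool compound addition, following a 10-cycle baseline. Cells were inducible force-coupled HEK293 TREx D1, plated overnight at 30 C and loaded with no-wash calcium dye.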
# TRHR ag: qHTS for Small Molecule Agonists and Allosteric Enhancers of Human TRH Receptor: Primary Screen for Agonists. TRHR cells, calcium flux fluo-8, FDSS agonist mode. activation, % at 2 µM. hit rate 0.18% among 360,000; also: 0% is about no effect
# Target sequence (P34981 whole entry, looked up): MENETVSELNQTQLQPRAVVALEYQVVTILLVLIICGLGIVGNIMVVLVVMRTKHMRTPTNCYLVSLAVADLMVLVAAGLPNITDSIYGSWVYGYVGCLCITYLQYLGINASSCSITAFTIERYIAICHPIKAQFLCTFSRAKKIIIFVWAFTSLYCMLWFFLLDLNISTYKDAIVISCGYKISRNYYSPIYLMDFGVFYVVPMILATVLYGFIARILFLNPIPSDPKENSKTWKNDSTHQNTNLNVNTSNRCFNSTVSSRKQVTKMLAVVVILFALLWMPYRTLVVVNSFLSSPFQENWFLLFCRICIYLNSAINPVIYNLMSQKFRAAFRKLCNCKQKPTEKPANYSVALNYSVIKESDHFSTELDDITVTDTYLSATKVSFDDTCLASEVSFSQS
#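 TRHR-expressing cells loaded with fluo-8 calcium dye; 23 nL library compound pin-transferred, kinetic FDSS fluorescence (Ex 480/Em 530) recorded about 180 s for agonist-induced calcium release, before a 10 nM TRH EC20 addition for potentiator mode.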
# D1 PAM: Potentiators of Human D1 Dopamine Receptor: qHTS. D(1A) dopamine receptor (Homo sapiens), P21728. HEK293 TREx D1 cells, calcium flux, dopamine EC20 potentiation. potentiation, % at 10 µM. hit rate 0.036% among 360,000. AID 504651, 2011; in the data active = potentiation above about 30%; also: 0% is about no effect
# D1 antagonist: Antagonist of Human D 1 Dopamine Receptor: qHTS. HEK293 TREx D1 cells, calcium flux, dopamine EC80; hits give low values. activity change, negative = inhibition, % at 10 µM. hit rate 3.2% among 360,000. D(1A) dopamine receptor (Homo sapiens), P21728; in the data active = activity change below about -30%; also: % is scaled to controls: 0 for no effect and ±100 for the full control effect
#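 After overnight tetracycline induction at 30 C, force-coupled D1 HEK293 cells took up a no-wash calcium dye at room temperature. Compounds were added and monitored 180 s, and the response to EC80 dopamine was then recorded.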
# TRHR enhancer: qHTS for Small Molecule Agonists and Allosteric Enhancers of Human TRH Receptor: Primary Screen for Enhancers. Thyrotropin-releasing hormone receptor (Homo sapiens), P34981. TRHR cells, fluo-8 calcium fluorescence, EC20 TRH enhancement. enhancement, % at 2 µM. hit rate 0.66% among 360,000; in the data active = enhancement above about 30%; also: 0% is about no effect
#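 Enhancer read-out: after compound pinning and an initial kinetic agonist-mode read, an EC20 of TRH (10 nM final) was injected and fluo-8 calcium signal (Ex 480/Em 530) followed at 1 s/cycle for 100 cycles in TRHR-expressing cells.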
# Starred values were filed as active, the others as inactive; / = not tested or not shown. Most compounds without a hit are left out; they make up all but 4.7% or so of the library. Rule as the data show it, unless noted: active = activation above about 30%; inactive = the rest.
SMILES,D1 ag,TRHR ag,D1 PAM,D1 antagonist,TRHR enhancer
COCC(C)N1CCC(Oc2cccc(C(=O)NCCc3ccccc3)c2)CC1 (configuration not stated),13,1,-12,-39*,9
Cn1c(Nc2ccccc2)nc2ccccc21,3,0,-2,-46*,-2
CCc1ccc(OCC(=O)NCc2nc(-c3cccc(C)c3)no2)c(Br)c1,38*,-1,-2,8,18
CCCCCc1c(C)nc(Nc2ccc(F)cc2)[nH]c1=O,21,5,-7,-29,-8
COc1ccccc1C(=O)NC(CCSC)C(=O)NCCCSc1ccccc1 (configuration not stated),92*,0,0,-1,-8
Cc1sc(NC(=O)C2CCCCC2C(=O)O)c(C(N)=O)c1C (configuration not stated),1,0,-1,-37*,-1
Nc1nonc1-n1nnc(C(=O)N/N=C/c2ccccc2)c1CSc1ccc(Cl)cc1,6,1,-7,-46*,-32
COc1ccc(-c2onc(C)c2C)cc1S(=O)(=O)N1c2ccccc2CC1C (configuration not stated),3,0,-4,-17,2
Cc1n[nH]c(C)c1CN(C)C(=O)C1CCC(=O)N(CCc2cccc(F)c2)C1 (configuration not stated),4,1,1,-33*,3
Cc1c(C(=O)NCc2ccc3c(c2)OCO3)sc2nc(-c3ccc(F)cc3)cn12,4,0,-12,-42*,3
Cc1ccc(S(=O)(=O)N2CCN(C(=O)COC(=O)CCOc3ccccc3C)CC2)cc1,12,0,-18,-36*,-2
O=C(COc1ccc([N+](=O)[O-])cc1Cl)NCC1CCCO1 (configuration not stated),2,0,-5,-39*,4
O=C(NCCN1CCCCC1)Nc1ccc(Br)cc1,7,1,-1,-60*,4
CCOc1ccccc1Nc1nnc(Cc2ccccc2Cl)c(=O)[nH]1,10,-2,-10,-32*,5
CCCOc1c(Cl)cc(C(=O)N(Cc2cccc(OC)c2)C2CCS(=O)(=O)C2)cc1Cl (configuration not stated),7,1,-1,13,-9
Cc1ccc(F)cc1NC(=O)CSc1nc(-c2cccs2)cc(C(F)(F)F)n1,1,0,4,6,2
CCCCOc1ccc(C(=O)Oc2cccnc2)cc1,4,0,4,-5,-2
CC(C)CC1(C)NC(=O)N(CC(=O)Nc2cccc(S(=O)(=O)N(C)c3ccccc3)c2)C1=O (configuration not stated),0,0,0,-39*,0
CCOCC(=O)Nc1cc(C(=O)OC)ccc1C(=O)OC,0,-1,-10,-19,0
COc1ccc(-c2[nH]ncc2/C=N\NS(=O)(=O)c2ccc(Cl)cc2)cc1,3,0,-5,-42*,1
CC(=O)c1ccc(N2CCN(C(=O)Nc3ccc(Cl)cc3)CC2)cc1,14,-1,-2,-51*,-8
O=C(Nc1ccccc1)N1CCN(c2cccc(C(F)(F)F)c2)CC1,27,2,-8,-34*,6
CCCCc1cc(=O)oc2c(CN(CC)CC)c(O)c(Cl)cc12,-3,0,-3,6,4
COc1cccc(/C=C/C(=O)OCC(=O)NCC2CCCO2)c1OC (configuration not stated),5,0,5,-34*,10
CCOc1ccccc1NC(=O)C1=C(C)Nc2ncnn2C1c1ccc(C)o1 (configuration not stated),-1,0,-1,6,-5
SMILES,D1 ag,TRHR ag,D1 PAM,D1 antagonist,TRHR enhancer
CC(C)On1c(SCC(=O)N(C)C)nc2ccccc2c1=O,0,0,1,7,0
COc1ccccc1NS(=O)(=O)c1cccc(C(=O)NN=C2CCCCCC2)c1,1,0,-2,-3,16
CCc1ccccc1N(CC(=O)NCCc1ccccc1)C(=O)CCC(=O)Nc1ccccn1,40*,-1,-12,-30*,-2
Cc1c(N2C(=O)/C(=C\c3ccc(N(C)C)cc3)N(C)C2=S)c(=O)n(-c2ccccc2)n1C,38*,16,0,7,6
COc1cccc(C2=NS(=O)(=O)N(C)C(C(=O)Nc3cccc(O)c3)=C2)c1,4,0,-4,-4,-4
Cc1ccc(Oc2nccc(-c3ccc(Cl)cc3)n2)cc1,26,0,-19,-30*,2
Cc1cc(C)c(NC(=O)CN(C)C(C)C(=O)N2CCc3ccccc32)c(C)c1 (configuration not stated),1,-1,-2,7,32*
Cc1ccc(NC(=O)CSc2ccc(C(N)=O)cc2[N+](=O)[O-])cc1C,-2,0,1,/,-4
CC1CCCC(NCC(O)COC(c2ccc(F)cc2)c2ccc(F)cc2)C1C (configuration not stated),63*,2,-8,17,-3
O=C(Cn1cc(C(=O)c2ccccc2)c(=O)c2cc3c(cc21)OCCO3)Nc1ccc(F)c(F)c1,6,-2,-2,22,-4
CCCCCCc1cc2cc(S(=O)(=O)c3ccc(F)c(Cl)c3)c(=O)oc2cc1O,51*,25,-5,-10,-5
O=C(Nc1cccc([N+](=O)[O-])c1)c1ccc2ccccc2c1O,23,4,-8,-33*,-7
Cc1ccc(S(=O)(=O)N2CCC(n3c(C)nc4cccnc43)CC2)c(C)c1,15,-1,-3,-2,-5
Cc1ccccc1NC(=O)c1ccc(N(Cc2ccccc2)S(C)(=O)=O)cc1,9,0,0,-12,36*
CC(C)c1c(C(=O)N/N=C/c2cccs2)nnn1-c1nonc1N,22,0,0,24,-2
CCCOc1ccc(CNC(=O)Cn2ncn3c(cc4sc(CC)cc43)c2=O)cc1,4,0,-6,22,8
CCCc1cc(NCCCN(C)C)n2c(nc3ccccc32)c1C#N,1,0,-7,-38*,-4
COc1ccc(S(=O)(=O)NCC(c2ccco2)S(=O)(=O)c2cccs2)cc1OC (configuration not stated),-2,3,3,/,1
COc1ccc(-c2nc(SCC(=O)Nc3ccc4c(c3)OCCO4)c(-c3ccc(F)cc3)[nH]2)cc1OC,2,-1,-5,-14,1
CC(=O)c1ccc(N2CCN(C(=O)c3n[nH]c4ccccc34)CC2)cc1,7,-1,1,-33*,-3
Cc1cc(S(=O)(=O)N2CCCC(N3CCOCC3)C2)c(C)cc1Cl (configuration not stated),10,0,-1,-20,-5
